From PubChem BioAssay AID1851 (National Center for Advancing Translational Sciences (NCATS), 2009)
The whole screen tested about 16,000 compounds, of which about 2,600 (16%) were called active. About 20% were inconclusive and are not listed. Calls come from the whole dose curve; as a rule, active = well fitted curve in the direction sought with a large enough effect; inconclusive = small, poorly fitted or top-dose-only effect, or effect the other way; inactive = no such curve, though single readings can be large or run the other way. Not all results are given here.

What follows are molecules tested against Cytochrome P450 2D6 (Homo sapiens) (UniProt P10635) (assay: Cytochrome panel assay with activity outcomes). Conditions: recombinant CYP, pro-luciferin dealkylation, luminescence, p450-cyp2d6; series mostly up to 57.1 µM; activity, negative = inhibition: at the top concentration.
% is set by controls: 0 for no effect and ±100 for the full control effect.

Sequence of Cytochrome P450 2D6 (Homo sapiens) (P10635 whole entry, looked up): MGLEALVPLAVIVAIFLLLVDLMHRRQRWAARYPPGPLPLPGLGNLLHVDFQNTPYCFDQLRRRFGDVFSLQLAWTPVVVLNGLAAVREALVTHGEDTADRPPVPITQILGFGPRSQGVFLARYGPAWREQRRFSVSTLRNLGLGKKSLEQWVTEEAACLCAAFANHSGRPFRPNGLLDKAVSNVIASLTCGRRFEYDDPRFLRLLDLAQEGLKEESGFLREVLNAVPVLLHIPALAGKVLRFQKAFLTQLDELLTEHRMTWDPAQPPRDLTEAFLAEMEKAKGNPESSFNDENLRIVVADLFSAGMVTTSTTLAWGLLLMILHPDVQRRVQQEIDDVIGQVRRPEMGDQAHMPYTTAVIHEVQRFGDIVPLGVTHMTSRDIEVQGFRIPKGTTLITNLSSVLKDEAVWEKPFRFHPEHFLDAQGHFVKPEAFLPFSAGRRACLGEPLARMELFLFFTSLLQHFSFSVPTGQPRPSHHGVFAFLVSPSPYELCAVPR

AC50, active:
COc1ccccc1CNc1ncnc2ccc(-c3ccoc3)cc12 3160 nM
COc1ccc(CNc2ncnc3ccc(-c4c(C)noc4C)cc23)c(OC)c1 15800 nM
COc1ccccc1CNc1ncnc2ccc(-c3ccc4c(c3)OCO4)cc12 794 nM
CC(C)(C)c1ccc(O)c(CN(Cc2c(O)ccc3ccccc23)C2CCCCC2)c1 794 nM
c1cn(-c2ccnc(-c3ccc4c(c3)OCO4)n2)cn1 3160 nM
CN(C)Cc1ccccc1-c1nccc(NC2CC2)n1 631 nM
C[C@@H]1CCCN(C[C@@H](O)CN2CCCc3ccccc32)C1 1580 nM
OC(Cc1nc2ccccc2[nH]1)c1ccccc1Cl (stereo not given) 1120 nM
Cc1cc(C)c(S(=O)(=O)Nc2ccccc2C(F)(F)F)c(C)c1 6310 nM
CCOc1ccc(Cl)cc1CNCCNCCO 11200 nM

activity, negative = inhibition, inactive:
CCCC[C@@H]1C[C@H]1C(NC(=O)c1ccccc1)c1ccccc1 (stereo not given in full) -3.89%
CCOC(=O)N1CCN(C(=O)C(C)SCc2ccccc2)CC1 (stereo not given) -25.5%
N[C@@H](CS(=O)O)C(=O)O 10.8%
O=C(/C=C/c1ccccc1)NNC(=O)c1cccnc1 -3.07%
Cc1cccc2c1OCC/C2=N\NC(=O)COc1ccccc1 -6.15%
CCc1ccccc1NC(=O)c1nnn(CC(=O)Nc2cccc(C)c2C)c1N -1.98%
COc1ccc(/C=C(/C#N)C(=O)NC2CCCCC2)cc1Br 13.5%
Cc1cccc(NC(=S)NC(=O)c2cccs2)n1 -19.6%
CO[C@H]1COC(=O)[C@H]2CCCN2C(=O)[C@@H](C)COC(=O)C/C=C\[C@@H]1C 19.9% [at 11.4 µM]
Cc1ccccc1NC(=O)Cn1cnc2c1c(=O)n(C)c(=O)n2C -9.07%
CS(=O)(=O)c1ccc(/C=N\NC(N)=S)cc1 9.53% [at 11.4 µM]
CN(C)c1ccc(-c2noc(C3CCN(S(=O)(=O)c4cccc(C(=O)O)c4)CC3)n2)cc1 5.68%
COc1ncc2nc(C)c(=O)n(C3CC3)c2n1 -6.88%
COc1ccc(-c2nc(C#N)c(N3CCC(C(N)=O)CC3)o2)cc1OC 4.34%
O=C1OCc2cccc3cccc1c23 12.5%
N#Cc1cccc(-c2nc3cnc(N4CCOCC4)nc3n(C3CC3)c2=O)c1 3.06%
Brc1ccc(/C=C/C=N/Nc2nc3ccccc3s2)cc1 15.1%
NC(=O)CN1CCN(c2nc(-c3ccc(F)cc3)cs2)CC1 -6.06%
COc1cc(Br)c(C(C)NC(=O)c2cccc(Br)c2)cc1OC (stereo not given) -16.8%
O=S(=O)(NCc1cccnc1)c1ccc(Cl)nc1 -10.6%
COCc1nc2c([nH]1)c(=O)n(C)c(=O)n2CC(C)C 5.94%
c1ccc([C@H](CCN2CCCC2)c2ccccn2)cc1 12% [at 11.4 µM]
COc1ncc2nc(-c3cccs3)c(=O)n(-c3ccccc3)c2n1 1.35%
CN1CCN(c2ccc([N+](=O)[O-])cc2S(=O)(=O)N2CCOCC2)CC1 -7.09%
Cc1nnc(SCC(=O)NCC2CCCCC2)n(N)c1=O -11.6%
CCSc1nnc(NC(=O)Cc2ccc(OC)c(OC)c2)s1 6.23%
Cc1ccc(C(=O)NC(=S)NCC2CCCO2)cc1 (stereo not given) 6.78%
CC(=O)c1cnc2cc(C)nn2c1C -4.17%
O=C(Oc1ccc(C(=S)N2CCOCC2)cc1Br)c1cc(Cl)ccc1Cl -5.56%
CC1(C)O[C@H]2C[C@@H]3[C@H]4CCC5=CC(=O)CC[C@@]5(C)[C@]4(F)[C@@H](O)C[C@@]3(C)[C@@]2(C(=O)CCl)O1 -10.6% [at 25.6 µM]
COc1ccc(F)cc1S(=O)(=O)NC(Cc1ccccc1)C(N)=O (stereo not given) -23%
CCOC(=O)N/N=C\c1ccc([N+](=O)[O-])o1 -12.6%
O=C(CSC1=NCCS1)N1CCN(c2ccc(Cl)cc2)CC1 -27.3%
CN(Cc1ccco1)c1cc(-c2ccccc2Cl)ncn1 -15.6%
Cc1nc2cnc(N(C)C)nc2n(CCC#N)c1=O 1%
Cc1ccc(CN2C(=O)CCC2C(=O)NCc2cccnc2)cc1 (stereo not given) -15.9%
Cc1cc2nnc(SCC(=O)OC(C)C)n2c2ccccc12 -7.14%
CNC[C@@H](SC)c1ccc(O)c(O)c1 2.56% [at 11.4 µM]
O=C(c1cnccn1)N1CCC[C@@]2(CCN(c3ncccn3)C2)C1 -0.687%
O=C(N/N=C/c1cccc(F)c1)c1csc2c1CCCC2 -28.5%
